Hit rate of the full screen: of about 110,000 compounds, about 230 (0.21%) showed an effect of 50% or more. What follows is part of a selection rich in strong results, with near analogues and random picks from the rest.
target: DPAP1 (Plasmodium falciparum, UniProt Q8IIJ9); assay: primary screen, percent inhibition; read by cleavage of a fluorogenic dipeptide substrate; higher = more effect of the substance; parameters: species or system P. falciparum D10 trophozoite lysates; single well
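Also: 30 min substrate incubation versus DMSO and 10 µM JCP410 controls.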

Chain of DPAP1 (Q8IIJ9 whole entry, looked up): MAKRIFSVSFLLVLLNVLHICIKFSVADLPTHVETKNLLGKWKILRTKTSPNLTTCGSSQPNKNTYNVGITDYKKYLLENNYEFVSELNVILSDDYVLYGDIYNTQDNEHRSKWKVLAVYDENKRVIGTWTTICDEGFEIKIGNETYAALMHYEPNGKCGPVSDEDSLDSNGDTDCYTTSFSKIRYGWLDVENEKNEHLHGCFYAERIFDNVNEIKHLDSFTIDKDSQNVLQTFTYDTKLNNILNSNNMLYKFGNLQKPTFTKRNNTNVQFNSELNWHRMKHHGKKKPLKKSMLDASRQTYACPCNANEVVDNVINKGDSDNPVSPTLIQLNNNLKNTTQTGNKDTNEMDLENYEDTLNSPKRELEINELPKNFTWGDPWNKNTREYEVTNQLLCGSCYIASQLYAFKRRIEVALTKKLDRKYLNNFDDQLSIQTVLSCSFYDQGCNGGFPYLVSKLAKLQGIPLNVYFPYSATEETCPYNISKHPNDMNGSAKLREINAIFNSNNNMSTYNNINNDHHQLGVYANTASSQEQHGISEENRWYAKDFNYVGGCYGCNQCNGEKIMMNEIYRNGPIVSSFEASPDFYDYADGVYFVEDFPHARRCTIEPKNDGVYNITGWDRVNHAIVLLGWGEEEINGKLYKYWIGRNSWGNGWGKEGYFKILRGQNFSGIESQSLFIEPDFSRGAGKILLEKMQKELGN

| Compound | % Inhibition @ 10 uM [%] |
| --- | --- |
| CCc1nn(-c2cc(Oc3ccccc3)ncn2)c(N)c1C(N)=O | 0.686 |
| CN(Cc1ccccc1)Cc1ccc(O)cc1 | -1.78 |
| COc1ccc(/C=C(\C#N)C(N)=S)cc1 | -2.51 |
| CC1(C)CC(=O)C2=C(C1)N1C(=C(C#N)C2c2cccnc2)N=C(N)c2c1sc1c2CCCCC1 (centres unmarked) | -2.39 |
| COc1ccc(C(=O)N2CCN(CC(=O)N3CCOCC3)CC2)cc1 | 6.33 |
| Cc1c(CNC2CCCc3ccccc32)c(C(=O)O)c(C)n1Cc1ccc(F)cc1 (centres unmarked) | -5.49 |
| Cc1ccc2c(c1)-c1onc(C(=O)NCCCOC(C)C)c1CO2 | 1.97 |
| COCCNC(=O)c1noc2c1COc1ccccc1-2 | 60 |
| O=C(Nc1cnc2ccccc2c1O)N1CCC(Cc2ccccc2)CC1 | 5.43 |
| COc1cc(C2CC(=O)N3CN(Cc4ccco4)CSC3=C2C#N)ccc1O (centres unmarked) | 17.5 |
| Cc1ccc2c(c1)c1nnc(S)nc1n2Cc1ccccc1 | 3.73 |
| COc1ccc(C(=O)CCNC(C)C(=O)O)cc1 (centres unmarked) | 5.85 |
| CCOc1cc(C2CC(=O)N3CN(Cc4ccccc4)CSC3=C2C#N)ccc1O (centres unmarked) | 19.8 |
| CCOC(=O)c1cnn(C(C)(C)C)c1C1CCN(C(=O)OC(C)(C)C)CC1 | -2.83 |
| CCOc1cc(CN2CCSCC2)ccc1O | 96.4 |
| CCc1c(C)sc(NC(=O)Cc2ccc(OC)c(OC)c2)c1C(N)=O | 16.2 |
| N#Cc1ccc(-c2cccnc2)nc1SCC(=O)O | -2.45 |
| CCOC(=O)c1sc(N2C(=O)c3oc4ccccc4c(=O)c3C2c2ccc(O)c(OC)c2)nc1C (centres unmarked) | 2.16 |
| Cc1ccc(NC(=O)CN2C(=O)S/C(=C\c3ccccc3O)C2=O)cc1 | 50.5 |
| COc1cc(OC)cc(C(=O)Nc2ccc3c(c2)oc2ccccc23)c1 | -4.91 |
| C=CCOc1ccc(C2c3c(oc4ccccc4c3=O)C(=O)N2c2nc(C)c(C(=O)OC)s2)cc1 (centres unmarked) | 3.12 |
| CS(=O)(=O)c1sc2nc(-c3cccs3)cc(-c3ccccc3)c2c1N | 64.2 |
| O=C(c1ccc(Cl)cc1)N1CCN(CCN2C(=O)c3cccc4cccc(c34)C2=O)CC1 | -5.31 |
| Cn1c(C2=CC(C)(C)NC(C)(C)C2)ccc1C1=CC(C)(C)NC(C)(C)C1 | -5.9 |
| Cc1ccc(-n2nc(C)c3c(C)c(CCC(=O)NCC4CCCO4)c(C)nc32)cc1 (centres unmarked) | 0.953 |
| COc1ccc(C2=NN3C(C2)c2cc(OC)ccc2OC3(C)C)cc1 (centres unmarked) | 43.8 |
| OC(COc1ccccc1Cl)CN1CCN(CC(O)COc2ccccc2Cl)CC1 (centres unmarked) | 0.131 |

| Compound | % Inhibition @ 10 uM [%] |
| --- | --- |
| O=c1[nH]c(=S)[nH]c2sc3c(c12)CCC1(CCCCC1)C3 | 5.93 |
| Cc1cc(C(F)(F)F)c(C#N)c(SCc2ccccc2)n1 | 2.23 |
| COc1ccc2c(c1)CCC1C2=NN(/C(C)=C/C(C)=O)C1c1ccc([N+](=O)[O-])cc1 (centres unmarked) | 4.54 |
| CCn1c(C(=O)N2CCC(C(=O)NCCOC)CC2)cc2sccc21 | 4.95 |
| COc1ccc(CCNC(=O)CN2C(=O)c3ccccc3C2=O)cc1 | 1.33 |
| O=C1CN(S(=O)(=O)c2ccccc2)CCN1S(=O)(=O)c1ccccc1 | 60.8 |
| COc1ccc(OC)c(C2C3=C(O)CCCC3=NC(C)=C2C(=O)Nc2ccccn2)c1 (centres unmarked) | -8.82 |
| N#Cc1c(-c2ccccc2)cc(-c2ccccc2)c(C#N)c1N | 0.716 |
| O=C(c1ccco1)N1CCN(C2CCC(c3ccccc3)CC2)CC1 (centres unmarked) | -0.274 |
| N#CCNC(=O)[C@H](CC1CCCCC1)NC(=O)c1sccc1Br | 1.35 |
| Cc1ccccc1CSCC(=O)NC1CCCC1 | 2.15 |
| COc1ccc(-c2nc(CSc3nnc(C)n4c3cc3oc(C)cc34)c(C)o2)cc1 | 3.61 |
| CC(c1ccccc1)N1CSC2=C(C#N)C(c3cccs3)CC(=O)N2C1 (centres unmarked) | 68 |
| Cc1ccc(NC(=O)COc2ccc(C)cc2C)cc1 | -8.06 |
| COc1ccc(OC)c(C2CC(=O)N3CN(C4CCCCC4)CSC3=C2C#N)c1 (centres unmarked) | 9.77 |
| Cc1cccc(-c2[nH]c3c(C#N)cnn3c2NCCC(C)C)c1 | 3.84 |
| Cc1ccc2c(c1)-c1onc(C(=O)NCCN(C)C)c1CO2 | -4.37 |
| NCCSc1nnc2c(n1)[nH]c1ccccc12 | 77.5 |
| CCOc1ccc(N2CC(C(=O)Nc3ccc(Br)cc3C)CC2=O)cc1 (centres unmarked) | 4.05 |
| COc1ccccc1NC(=O)/C=C\C(=O)O | 1.63 |
| CSc1ccc(C2CC(=O)N3CN(C)CSC3=C2C#N)cc1 (centres unmarked) | 75 |
| N#Cc1c(C(F)(F)F)cc(-c2cccs2)nc1SCc1nc(N)nc(N2CCOCC2)n1 | 64.2 |
| CCC(C(=O)NCc1ccc(OC(C)C)cc1)n1nc(C)c2sc3ccccc3c2c1=O (centres unmarked) | 2.8 |
| CCOc1cc(C2c3c(oc4ccccc4c3=O)C(=O)N2c2nc(C)c(C(C)=O)s2)ccc1O (centres unmarked) | -0.828 |
| CC(c1ccccc1)N1CSC2=C(C#N)C(c3ccc(Cl)cc3)CC(=O)N2C1 (centres unmarked) | 73.1 |
| CCN(CC)CCCNc1cnnc2c(Cl)cccc12 | -4.4 |

Reference: PMC6919601, “Identification of Plasmodium dipeptidyl aminopeptidase allosteric inhibitors by high throughput screening” (PLoS ONE, 2019)
